Laboratory results: PubChem BioAssay
For some assays here: Measured potencies and affinities stand elsewhere. The source made the active and inactive calls.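 How the source made its calls, unless noted: active means signal rise over 3 SD above mean of control wells given weak agonist, in both repeats and first screen; inactive means the rest.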

Key:
[1] = tested on: TRPC4 beta (transient receptor potential cation channel C4), mouse; experiment: activators of mouse TRPC4 channel, confirmation, cell-based, Fluo4 calcium, HEK293 TRPC4beta/mu-opioid, duplicates, 10 µM (AID 2426;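 active means fluorescence ratio normalized to control raised more than 50% in primary screen plus both repeat runs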;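 on activation: percent rise of integrated ratio over buffer wells lacking compound which define 0%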); details: Fluo4 calcium fluorescence, at 10 µM; stronger effect = higher value
[2] = tested on: transient receptor potential cation channel C4 beta (TRPC4), mouse; experiment: activators of mouse TRPC4 channel, confirmation, cell-based, second round, Fluo4, HEK293 TRPC4beta/mu-opioid, 1 µM (AID 2461;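 active means primary screen active and over 50% activation in each of two duplicate runs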); details: Fluo4 calcium fluorescence, at 1 µM; stronger effect = higher value
[3] = tested on: TRPC4 (transient receptor potential cation channel C4 beta), mouse; experiment: positive allosteric modulators of mouse TRPC4, confirmation, cell-based, second round, Fluo-4, HEK293 TRPC4beta/mu-opioid, 1 µM (AID 2554;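 active means primary screen hit whose fluorescence ratio, in both repeats, exceeds the weak agonist control mean by 3 SD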); details: DAMGO EC20, Fluo-4 calcium flux, at 1 µM; stronger effect = higher value
[4] = tested on: TRPC4 beta (transient receptor potential cation channel C4), mouse; experiment: positive allosteric modulators of mouse TRPC4, confirmation, cell-based, Fluo-4, HEK293 TRPC4beta/mu-opioid (AID 2555;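 active means primary screen hit whose calcium fluorescence ratio, in both repeats, exceeds the weak agonist control mean by 3 SD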); details: DAMGO EC20, Fluo-4 calcium flux, at 10 µM; stronger effect = higher value
[5] = molecular target: Short transient receptor potential channel 4 (Mus musculus) (UniProt Q9QUQ5); experiment: inhibitors of mouse TRPC4 channel, confirmation, cell-based, Fluo4, HEK293 TRPC4beta/mu-opioid (AID 2636;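 active means calcium signal cut by more than 3 SD below the full-agonist control yet still positive, in both repeats and the earlier primary screen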); details: DAMGO, Fluo4 calcium flux, at 10 µM; stronger effect = higher value
Short transient receptor potential channel 4 (Mus musculus), sequence (Q9QUQ5 whole entry, looked up): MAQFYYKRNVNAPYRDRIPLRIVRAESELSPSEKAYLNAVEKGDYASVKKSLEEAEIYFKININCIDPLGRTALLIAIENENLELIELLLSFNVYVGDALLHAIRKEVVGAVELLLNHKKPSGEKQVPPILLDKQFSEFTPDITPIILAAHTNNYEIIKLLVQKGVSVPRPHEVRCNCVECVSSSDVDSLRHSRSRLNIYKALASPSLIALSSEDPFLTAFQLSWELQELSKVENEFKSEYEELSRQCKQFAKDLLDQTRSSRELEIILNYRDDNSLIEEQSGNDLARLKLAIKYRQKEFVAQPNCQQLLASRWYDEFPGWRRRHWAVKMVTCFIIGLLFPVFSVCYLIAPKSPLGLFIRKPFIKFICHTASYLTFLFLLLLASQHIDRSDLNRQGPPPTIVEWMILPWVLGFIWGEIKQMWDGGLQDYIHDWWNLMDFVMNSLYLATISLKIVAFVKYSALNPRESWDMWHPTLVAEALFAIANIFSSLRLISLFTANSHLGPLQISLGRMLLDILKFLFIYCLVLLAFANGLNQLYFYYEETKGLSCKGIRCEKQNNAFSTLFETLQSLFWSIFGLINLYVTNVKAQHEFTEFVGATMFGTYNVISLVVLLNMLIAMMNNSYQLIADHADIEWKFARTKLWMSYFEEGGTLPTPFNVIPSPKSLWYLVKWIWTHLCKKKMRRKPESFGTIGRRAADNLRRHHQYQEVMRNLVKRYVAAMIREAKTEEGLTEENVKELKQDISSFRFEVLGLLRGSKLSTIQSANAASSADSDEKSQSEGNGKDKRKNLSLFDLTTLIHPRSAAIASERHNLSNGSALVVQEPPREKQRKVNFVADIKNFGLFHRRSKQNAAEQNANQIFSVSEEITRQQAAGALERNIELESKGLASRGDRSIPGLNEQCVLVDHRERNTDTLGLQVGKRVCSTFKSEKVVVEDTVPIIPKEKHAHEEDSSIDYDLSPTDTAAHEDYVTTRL

[6] = molecular target: Short transient receptor potential channel 4 (Mus musculus) (UniProt Q9QUQ5); experiment: inhibitors of mouse TRPC4 channel, confirmation, cell-based, second round, Fluo4, HEK293 TRPC4beta/mu-opioid, 1 µM (AID 2637;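 active means calcium signal ratio cut to more than 3 SD under the fully stimulated control mean yet still positive, in both repeats and the primary screen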;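 on inhibition: percent of integrated ratio relative to wells lacking test compound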); details: Fluo4 calcium flux, DAMGO, at 1 µM; stronger effect = higher value
[7] = molecular target: Short transient receptor potential channel 4 (Mus musculus) (UniProt Q9QUQ5); experiment: mouse TRPC4 channel activators, dose response, cell-based, HEK293 TRPC4/mu-opioid, Fluo-4 calcium (AID 434937;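 active means primary screen activator hit with a dose response curve and TRPC4 channel activation at any tested dose; inactive means no activation, no dose response, or not a primary hit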)
[8] = molecular target: Short transient receptor potential channel 4 (Mus musculus) (UniProt Q9QUQ5); experiment: mouse TRPC4 channel inhibitors, dose response, cell-based, HEK293 TRPC4/mu-opioid, Fluo-4 calcium (AID 434942;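 active means primary screen inhibitor hit that blocks the TRPC4 channel at some tested dose, yielding a dose curve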)
[9] = molecular target: Short transient receptor potential channel 6 (Mus musculus) (UniProt Q61143); experiment: inhibition of mouse TRPC6 channel, confirmation, selectivity assay for TRPC4 inhibitor project, cell-based, HEK293, membrane potential dye, duplicate (AID 434948;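 active means active in primary screen and both duplicates, each dropping signal beyond three positive-control SD with fluorescence still positive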); details: HEK293 TRPC6, membrane potential dye fluorescence, at 10 µM, stimulated with maximal-effect acetylcholine; stronger effect = higher value
Short transient receptor potential channel 6 (Mus musculus), sequence (Q61143 whole entry, looked up): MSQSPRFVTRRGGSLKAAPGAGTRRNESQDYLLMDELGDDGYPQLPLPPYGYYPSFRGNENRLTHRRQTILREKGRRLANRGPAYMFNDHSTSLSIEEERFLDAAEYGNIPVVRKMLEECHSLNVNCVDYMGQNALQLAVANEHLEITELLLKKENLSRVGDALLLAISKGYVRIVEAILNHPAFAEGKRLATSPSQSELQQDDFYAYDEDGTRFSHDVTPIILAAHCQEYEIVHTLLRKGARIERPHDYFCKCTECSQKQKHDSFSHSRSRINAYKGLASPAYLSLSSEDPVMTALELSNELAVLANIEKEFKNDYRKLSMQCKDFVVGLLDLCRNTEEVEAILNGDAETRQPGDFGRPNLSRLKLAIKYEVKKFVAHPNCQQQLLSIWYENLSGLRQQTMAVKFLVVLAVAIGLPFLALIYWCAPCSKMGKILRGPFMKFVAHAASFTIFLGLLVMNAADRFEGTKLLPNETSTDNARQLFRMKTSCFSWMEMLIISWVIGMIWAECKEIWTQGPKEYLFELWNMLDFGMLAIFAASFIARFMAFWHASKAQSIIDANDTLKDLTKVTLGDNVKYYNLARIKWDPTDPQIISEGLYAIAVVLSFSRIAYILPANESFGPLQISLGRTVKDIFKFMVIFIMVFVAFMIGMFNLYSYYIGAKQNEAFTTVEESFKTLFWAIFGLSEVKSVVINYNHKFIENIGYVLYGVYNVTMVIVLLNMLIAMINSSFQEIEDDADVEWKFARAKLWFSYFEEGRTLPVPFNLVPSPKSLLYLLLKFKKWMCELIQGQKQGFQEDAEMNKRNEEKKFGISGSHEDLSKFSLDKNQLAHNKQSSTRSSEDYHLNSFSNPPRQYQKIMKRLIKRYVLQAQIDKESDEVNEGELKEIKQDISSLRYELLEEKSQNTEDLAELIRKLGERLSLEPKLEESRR

[10] = molecular target: Short transient receptor potential channel 6 (Mus musculus) (UniProt Q61143); experiment: activation of mouse TRPC6 channel, confirmation, selectivity assay for TRPC4 activator project, cell-based, HEK293, membrane potential dye, duplicate (AID 434950;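 active means membrane potential signal rise above negative control mean plus 3 SD in both duplicates, also active in the earlier TRPC4 screen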); details: HEK293 TRPC6, membrane potential fluorescence, at 10 µM; stronger effect = higher value
[11] = molecular target: Short transient receptor potential channel 6 (Mus musculus) (UniProt Q61143); experiment: TRPC6 potentiation by TRPC4 potentiator hits, confirmation, selectivity assay for TRPC4 potentiator project, HEK293 cells, membrane potential dye, duplicate (AID 434952;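 active means compound raising the membrane signal above positive-control mean plus 3 SD in both repeats, and a primary screen hit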); details: HEK293 TRPC6, membrane potential dye fluorescence, at 10 µM, maximal acetylcholine added after compound; stronger effect = higher value
[12] = molecular target: Short transient receptor potential channel 4 (Mus musculus) (UniProt Q9QUQ5); experiment: calcium flux activators in TRPC4/5HT1a cells, counter-screen for TRPC4 activator project, cell-based, second counter screen, HEK293 TRPC4/5HT1a, Fluo-4 (AID 434977;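 active means calcium signal rise above buffer-control mean plus 5 SD in both duplicates, and also a hit in the primary screen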); details: Fluo-4 calcium flux, at 10 µM; stronger effect = higher value
[13] = calcium flux inhibitors in TRPC4/5HT1a cells, confirmation, counter-screen for TRPC4 inhibitor project, cell-based, second counter screen, HEK293 TRPC4/5HT1a, Fluo-4 (AID 434978;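 active means primary screen active whose calcium signal fell more than 3 SD beyond the full-serotonin control mean in both duplicate plates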;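 on outcome: serotonin given first at submaximal then at maximal dose after compound preincubation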); details: Fluo-4 calcium flux, at 10 µM, serotonin added to trigger calcium flux; stronger effect = higher value
[14] = tested on: TRPC4 (mouse), co-expressed with 5HT1a in HEK293; experiment: calcium flux potentiators in TRPC4/5HT1a cells, confirmation, counter-screen for TRPC4 potentiator project, cell-based, second counter screen, HEK293 TRPC4/5HT1a, Fluo-4 (AID 434979); details: Fluo-4 calcium flux, at 10 µM, serotonin added at its EC20 dose; stronger effect = higher value
[15] = calcium flux activation in mu-opioid HEK293 cells, confirmation, counter-screen for TRPC4 activator project, cell-based, HEK293 mu-opioid receptor line (AID 449723;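 active means hit in primary screen, with calcium signal over 5 SD above buffer well mean in both duplicates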;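 further: counter screen cells carry the mu-opioid receptor alone and lack TRPC4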); details: Fluo-4 calcium fluorescence, at 10 µM; stronger effect = higher value
[16] = calcium flux enhancement in mu-opioid HEK293 cells, confirmation, counter-screen for TRPC4 allosteric potentiator project, cell-based, HEK293 mu-opioid receptor line (AID 449724;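 active means calcium signal rise more than 3 SD above the low-dose agonist control mean, in both duplicate plates and the primary screen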); details: Fluo-4 calcium flux, at 10 µM, compound added before EC20 DAMGO stimulus; stronger effect = higher value
[17] = molecular target: Short transient receptor potential channel 4 (Mus musculus) (UniProt Q9QUQ5); experiment: TRPC4 positive allosteric modulators, dose response, cell-based, HEK293 TRPC4/mu-opioid, Fluo-4 calcium, EC20 DAMGO (AID 434941;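 active means earlier screen potentiator hit that boosts the TRPC4 ion channel at some dose, with a dose response; inactive means no potentiation, no dose response, or not a prior hit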;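 further: calcium entry triggered by an EC20 dose of DAMGO at the co-expressed mu-opioid receptor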)
[18] = thallium flux activation in parental CHO cells, counter-screen for KCNQ1 potentiator project (AID 493006;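 active means duplicate-averaged activation above buffer control mean plus 5 SD of those controls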;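 on activation: fluorescence ratio of max minus min over baseline after K+ and Tl+ depolarization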); details: parental CHO-K1 cells, FluxOR thallium flux, at 10 µM; stronger effect = higher value
[19] = molecular target: Potassium voltage-gated channel subfamily KQT member 1 (Homo sapiens) (UniProt P51787); experiment: KCNQ1 potassium channel potentiators, confirmation, FluxOR thallium flux, CHO cells, duplicates (AID 493007;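 active means potentiation averaged over duplicate wells exceeding buffer-only control mean by more than 3 SD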;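 on outcome: cells depolarized by a potassium plus thallium sulfate stimulus after compound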;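 on potentiation: 0% = buffer-only wells and 100% = R-L3 activator control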); details: KCNQ1 cell line, FluxOR thallium flux fluorescence, at 10 µM; stronger effect = higher value, % of reference activator effect, buffer zero
Potassium voltage-gated channel subfamily KQT member 1 (Homo sapiens), sequence (P51787 whole entry, looked up): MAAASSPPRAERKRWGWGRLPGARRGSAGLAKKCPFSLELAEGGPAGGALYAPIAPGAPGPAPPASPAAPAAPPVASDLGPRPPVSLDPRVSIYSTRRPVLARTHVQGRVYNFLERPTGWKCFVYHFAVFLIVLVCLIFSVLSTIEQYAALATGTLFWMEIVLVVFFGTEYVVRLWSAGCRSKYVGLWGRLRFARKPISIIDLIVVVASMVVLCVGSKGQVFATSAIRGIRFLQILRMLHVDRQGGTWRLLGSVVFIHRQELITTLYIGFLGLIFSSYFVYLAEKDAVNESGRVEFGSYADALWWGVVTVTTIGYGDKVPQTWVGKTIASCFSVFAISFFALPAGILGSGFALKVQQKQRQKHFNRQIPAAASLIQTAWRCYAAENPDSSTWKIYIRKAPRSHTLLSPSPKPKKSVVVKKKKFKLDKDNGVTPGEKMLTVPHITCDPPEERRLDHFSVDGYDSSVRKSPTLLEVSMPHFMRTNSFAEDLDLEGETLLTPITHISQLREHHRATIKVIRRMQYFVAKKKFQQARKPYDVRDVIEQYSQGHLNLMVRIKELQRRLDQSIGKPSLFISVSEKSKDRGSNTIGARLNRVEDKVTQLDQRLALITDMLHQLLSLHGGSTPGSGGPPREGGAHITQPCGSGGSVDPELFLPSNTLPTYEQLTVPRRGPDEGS

[20] = molecular target: Potassium voltage-gated channel subfamily KQT member 2 (Rattus norvegicus) (UniProt O88943); experiment: rat KCNQ2 channel potentiation, selectivity assay for KCNQ1 potentiator project, KCNQ2-CHO-K1 cells (AID 493009;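 active means mean duplicate potentiation above the buffer control mean plus 5 SD of buffer wells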;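 further: assay conditions were tuned for KCNQ1 rather than KCNQ2 modulators; signal is max minus min fluorescence divided by baseline after thallium stimulus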); details: FluxOR thallium flux fluorescence, at 10 µM; stronger effect = higher value, scaled: buffer 0, activator control 100
Potassium voltage-gated channel subfamily KQT member 2 (Rattus norvegicus), sequence (O88943 whole entry, looked up): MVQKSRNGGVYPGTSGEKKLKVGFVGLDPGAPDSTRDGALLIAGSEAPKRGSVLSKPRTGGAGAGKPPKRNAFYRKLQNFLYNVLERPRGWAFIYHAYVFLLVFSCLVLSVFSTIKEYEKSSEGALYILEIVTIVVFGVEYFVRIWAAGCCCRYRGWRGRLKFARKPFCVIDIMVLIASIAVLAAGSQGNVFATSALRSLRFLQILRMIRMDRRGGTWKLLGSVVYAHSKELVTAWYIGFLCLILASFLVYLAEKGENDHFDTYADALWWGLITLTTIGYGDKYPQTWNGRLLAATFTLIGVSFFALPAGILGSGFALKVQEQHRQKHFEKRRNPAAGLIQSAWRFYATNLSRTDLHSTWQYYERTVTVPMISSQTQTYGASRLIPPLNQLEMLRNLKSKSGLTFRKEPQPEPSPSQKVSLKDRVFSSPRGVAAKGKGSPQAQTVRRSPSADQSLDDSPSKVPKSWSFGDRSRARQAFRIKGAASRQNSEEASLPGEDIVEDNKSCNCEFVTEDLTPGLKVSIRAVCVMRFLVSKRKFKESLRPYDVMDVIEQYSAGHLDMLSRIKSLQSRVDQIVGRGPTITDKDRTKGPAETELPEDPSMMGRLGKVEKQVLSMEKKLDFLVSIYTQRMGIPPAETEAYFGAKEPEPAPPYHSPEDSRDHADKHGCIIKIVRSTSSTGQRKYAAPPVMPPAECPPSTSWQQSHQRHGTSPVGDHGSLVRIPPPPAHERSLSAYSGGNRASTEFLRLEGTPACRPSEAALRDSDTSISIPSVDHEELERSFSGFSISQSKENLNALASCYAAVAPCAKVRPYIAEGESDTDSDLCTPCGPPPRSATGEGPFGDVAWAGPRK

CCCCCCn1c(N2CCN(c3ccccc3)CC2)nc2c1c(=O)n(C)c(=O)n2C
inactive: outcome [1] | outcome [2] | outcome [5] | outcome [6] | outcome [7] | outcome [8] | outcome [9] | outcome [10] | outcome [11] | outcome [12] | outcome [13] | outcome [15] | outcome [16]
active: potentiation [3] 9% | potentiation [4] 117% | potentiation [14] 81%

CC(=O)C1=C(S(=O)(=O)c2ccc(C)cc2)CS(=O)(=O)C1
inactive: outcome [1] | outcome [2] | outcome [3] | outcome [4] | outcome [7] | outcome [17] | outcome [9] | outcome [10] | outcome [11] | outcome [12] | outcome [14] | outcome [15] | outcome [16] | outcome [18] | outcome [19]
active: inhibition [5] 74% | inhibition [6] 39% | inhibition [13] 12.2% | potentiation [20] 200%

c1ccc(-c2nc(NCc3ccco3)c3ccccc3n2)cc1
active: inhibition [5] 87% | inhibition [13] 32.3%
inactive: outcome [1] | outcome [2] | outcome [3] | outcome [4] | outcome [6] | outcome [7] | outcome [17] | outcome [9] | outcome [10] | outcome [11] | outcome [12] | outcome [14] | outcome [15] | outcome [16] | outcome [18] | outcome [19] | outcome [20]

Cc1cc(C(C)(C)C)c(O)c(C)c1CC1=NCCN1
inactive: outcome [1] | outcome [2] | outcome [3] | outcome [5] | outcome [6] | outcome [7] | outcome [8] | outcome [9] | outcome [10] | outcome [11] | outcome [12] | outcome [13] | outcome [14] | outcome [15] | outcome [16]
active: potentiation [4] 14%

O=C(O)c1ccc(Cl)cc1Nc1nc2cc(Cl)ccc2o1
active: inhibition [5] 98% | inhibition [13] 9.42% | potentiation [19] 24.5%
inactive: outcome [1] | outcome [2] | outcome [3] | outcome [4] | outcome [6] | outcome [7] | outcome [17] | outcome [9] | outcome [10] | outcome [11] | outcome [12] | outcome [14] | outcome [15] | outcome [16] | outcome [18] | outcome [20]

Cc1ccc(-c2nnc(N3CCC(C)CC3)c3ccccc23)cc1C
inactive: outcome [1] | outcome [2] | outcome [5] | outcome [6] | outcome [7] | outcome [8] | outcome [9] | outcome [10] | outcome [11] | outcome [12] | outcome [13] | outcome [15] | outcome [16]
active: potentiation [3] 7% | potentiation [4] 127% | potentiation [14] 60.2%

C=CCSc1nc2c(c(=O)[nH]c(=O)n2C)n1C/C=C(/C)Cl
inactive: outcome [1] | outcome [2] | outcome [3] | outcome [4] | outcome [7] | outcome [17] | outcome [9] | outcome [10] | outcome [11] | outcome [12] | outcome [14] | outcome [15] | outcome [16] | outcome [18] | outcome [19] | outcome [20]
active: inhibition [5] 85% | inhibition [6] 57% | inhibition [13] 32.5%

Cc1ccc(/C=C/C(=O)c2ccc(O)cc2)cc1
active: inhibition [5] 76% | inhibition [6] 38% | inhibition [13] 15.8%
inactive: outcome [1] | outcome [2] | outcome [3] | outcome [4] | outcome [7] | outcome [17] | outcome [9] | outcome [10] | outcome [11] | outcome [12] | outcome [14] | outcome [15] | outcome [16] | outcome [18] | outcome [19] | outcome [20]

Cc1ccc(Cn2c(=N)c(C(=O)NC3CCCC3)cc3c(=O)n4ccccc4nc32)cc1
inactive: outcome [2] | outcome [4] | outcome [5] | outcome [6] | outcome [7] | outcome [8] | outcome [9] | outcome [10] | outcome [11] | outcome [12] | outcome [13] | outcome [15] | outcome [16]
active: activation [1] 206% | potentiation [3] 8% | potentiation [14] 41.6%

CN(C)CCOc1cc(Cl)cc(Cl)c1
inactive: outcome [1] | outcome [2] | outcome [3] | outcome [4] | outcome [5] | outcome [6] | outcome [7] | outcome [8] | outcome [9] | outcome [10] | outcome [11] | outcome [12] | outcome [13] | outcome [15] | outcome [16]
active: potentiation [14] 10.7%

Cc1cc(-c2ccc(C)c(S(=O)(=O)N3CCN(c4ccccn4)CC3)c2)on1
inactive: outcome [1] | outcome [2] | outcome [3] | outcome [5] | outcome [6] | outcome [7] | outcome [8] | outcome [9] | outcome [10] | outcome [11] | outcome [12] | outcome [13] | outcome [15] | outcome [16]
active: potentiation [4] 18% | potentiation [14] 16.4%

COc1cc(NS(=O)(=O)c2ccc3ccccc3c2)c2ncccc2c1
active: inhibition [5] 70% | inhibition [13] 23.4% | potentiation [19] 47% | potentiation [20] 154%
inactive: outcome [1] | outcome [2] | outcome [3] | outcome [4] | outcome [6] | outcome [7] | outcome [17] | outcome [9] | outcome [10] | outcome [11] | outcome [12] | outcome [14] | outcome [15] | outcome [16] | outcome [18]

Oc1c(Br)cc(Br)cc1C=Nc1ccc2[nH]ncc2c1
inactive: outcome [1] | outcome [2] | outcome [3] | outcome [4] | outcome [6] | outcome [7] | outcome [17] | outcome [9] | outcome [10] | outcome [11] | outcome [12] | outcome [14] | outcome [15] | outcome [16] | outcome [20]
active: inhibition [5] 68% | inhibition [13] 30.1% | activation [18] 184% | potentiation [19] 41.5%

c1csc(CNc2nc(-c3cccs3)nc3ccccc23)c1
active: inhibition [5] 78% | inhibition [13] 29.7%
inactive: outcome [1] | outcome [2] | outcome [3] | outcome [4] | outcome [6] | outcome [7] | outcome [17] | outcome [9] | outcome [10] | outcome [11] | outcome [12] | outcome [14] | outcome [15] | outcome [16]
